In PubChem BioAssay AID485317 (Broad Institute, 2010):
The campaign covered roughly 290,000 compounds. About 11,000 (3.8%) were called active. Many of the other results were omitted from the sample, so actives are more common in it than they were. Values without a mark were called inactive.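 The calls were made as follows: active = mean replicate inhibition above about 79%, with every replicate also reaching it (limit read from the data); inconclusive = only one of the two criteria met; inactive = mean below limit and not every replicate reaching it.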

biological target: FAD-linked sulfhydryl oxidase ALR (Homo sapiens) (UniProt P55789); experiment: ALR-catalysed DTT oxidation blockers – biochemical, H2O2 detection, HRP-luminol luminescence, single point, primary screen (AID 485317); conditions: purified ALR, active compounds read high, concentration not given here
Sequence (P55789 whole entry, looked up): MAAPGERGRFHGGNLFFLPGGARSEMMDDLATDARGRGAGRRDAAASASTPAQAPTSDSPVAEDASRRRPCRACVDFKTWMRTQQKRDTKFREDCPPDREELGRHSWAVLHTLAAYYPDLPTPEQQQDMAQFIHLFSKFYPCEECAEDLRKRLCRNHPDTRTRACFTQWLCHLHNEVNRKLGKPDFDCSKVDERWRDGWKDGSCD

Row | SMILES | inhibition
1 | COc1cccc(N(CC(=O)N2CCc3ccccc3C2)S(C)(=O)=O)c1 | -14.9%
2 | Cc1nn(-c2ccccc2)nc1C(=O)OCC(=O)N1CCCCC1C (configuration not stated) | 0.513%
3 | COc1ccc(C(=O)N2CCC(C(=O)Nc3ccc(C)cc3)CC2)cc1 | -30.7%
4 | COC(=O)c1ccc2c(=O)n(CCN3CCOCC3)c(SCC(=O)Nc3cccc(OC)c3)nc2c1 | 99.1% (active)
5 | O=C(NCCC1CCCCN1S(=O)(=O)c1ccc(F)cc1)C(=O)NC1CC1 (configuration not stated) | -2.2%
6 | COc1ccc(C(=O)CSc2nnc(-c3ccco3)o2)cc1 | 19.8%
7 | O=C(c1ccc(N2CCOCC2)c([N+](=O)[O-])c1)N1CCN(c2ccccc2F)CC1 | 0.595%
8 | Cc1ccc(S(=O)(=O)CC(=O)Nc2nnc(C)s2)cc1 | -1.7%
9 | COc1ccc(C(=O)c2c3ccc([N+](=O)[O-])cc3[n+]([O-])n2CCCN)cc1 | -50.8%
10 | O=c1nc(N/N=C/c2ccco2)cn[nH]1 | -0.901%
11 | CC1CCN(C(=O)COC(=O)c2cc(=O)[nH]c3ccccc23)CC1 | 2.67%
12 | CCCCn1c(N)c(N(CC(C)C)C(=O)CSc2ccc([N+](=O)[O-])cc2)c(=O)[nH]c1=O | -3.66%
13 | COc1ccc(OCC(=O)NNC(=O)c2ccc(-c3ccccc3)cc2)cc1 | 1.13%
14 | COc1cccc(C(=O)Nc2ccc(N3CCN(C(=O)c4ccco4)CC3)cc2)c1 | -0.228%
15 | O=C(N[C@@H]1C/C=C\C[C@@H](CC(=O)N(CCO)Cc2ccccc2)C(=O)N[C@H](Cc2ccccc2)COC1=O)OCC1c2ccccc2-c2ccccc21 | 5.13%
16 | COc1ccccc1NC(=O)CCN1CCN(c2ccc(Cl)cc2)CC1 | 89.1% (active)
17 | CC(C)C(NC(=O)c1c(F)cccc1F)C(=O)NNC(=O)c1ccccc1 (configuration not stated) | -7.7%
18 | Cc1ccc(C2CC(=O)NC(SCC(=O)OCc3ccccc3)=C2C#N)o1 (configuration not stated) | 98.4% (active)
19 | COc1ccc(OCC(=O)N2CCN(C(=O)c3cccs3)CC2)cc1 | -3.05%
20 | CCC1S/C(=N/N=C/c2ccco2)NC1=O (configuration not stated) | -6.96%
21 | O=C(c1n[nH]c2c1CCC2)N1CCCC(Nc2cccc(F)c2)C1 (configuration not stated) | 99.1% (active)
22 | COc1ccc2c(c1)C(=O)Nc1cc(Cl)ccc1N2 | 87.7% (active)
23 | COc1cc2cc(C(=O)N/N=C/c3cccc(OC)c3OC)[nH]c2cc1OC | 15.9%
24 | COc1ccc(C(=O)NCC(=O)N/N=C/c2ccc([N+](=O)[O-])s2)cc1OC | -29.5%

Row | SMILES | inhibition
25 | CCOc1ccc(C(C)=O)cc1COC(=O)CNC(=O)c1cccs1 | -1.95%
26 | CC1=NNC(=O)C1CCC(=O)N/N=C\c1ccc(Cl)c(Cl)c1 (configuration not stated) | 56.7%
27 | CSc1nsc(SCC(=O)Nc2cc(C(=O)O)ccc2C)n1 | 8.91%
28 | COC(C/C=C/C(=O)[C@@H](C)OCc1ccccc1)OC | 55.7%
29 | Cc1cc(C(=O)CCC(=O)NNC(=O)c2ccccc2O)c(C)s1 | 8.1%
30 | CC(C)(C)C1C/C(=C/c2ccco2)C(=O)/C(=C/c2ccco2)C1 (configuration not stated) | 96.3% (active)
31 | COc1ccc(-c2nc3cnccn3c2NC2CCCCC2)cc1-c1cccc(Cl)c1 | 3.7%
32 | COc1ccc(C2CC(c3cccs3)=NN2C(=O)CCC(=O)O)cc1OC (configuration not stated) | 5.58%
33 | O=C(c1ccc(Cl)s1)N(Cc1nnc(-c2ccccc2Cl)o1)C1CC1 | -3.36%
34 | O=C(NCc1cccs1)c1ccc(CS(=O)Cc2ccccc2Cl)o1 (configuration not stated) | 21.5%
35 | O=C1CCC/C=C/C[C@@H](CC(=O)N(CCO)Cc2ccccc2)C(=O)NC[C@H](c2ccccc2)O1 | 0.972%
36 | O=C(Cc1ccccc1)Nc1ccc(NC(=O)c2cccnc2)cc1 | -3.14%
37 | Cc1cccc(-c2oc3ccc(-c4ccc5c(c4)OCO5)cc3c2C#Cc2cncn2C)c1 | -9.37%
38 | Cc1ccc(NC2CCCN(C(=O)CCc3cn[nH]c3)C2)cc1C (configuration not stated) | 98.7% (active)
39 | Cc1ccc(NCc2n[nH]c(=S)n2-c2ccccc2)cc1Cl | 88.3% (active)
40 | COc1ccc2[nH]c(C(=O)N3CCN(C)CC3)c(C)c2c1 | -19.3%
41 | CN1CCN(CCC(=O)N/N=C/C=C2\N(C)c3ccccc3C2(C)C)CC1 | 99% (active)
42 | O=S(=O)(O)Oc1c[nH]c2ccccc12 | -3.63%
43 | CCN(C(=O)CSc1cccc[n+]1[O-])c1ccccc1 | -7.12%
44 | COc1ccc(NC(=O)CNc2cc(S(=O)(=O)N3CCOCC3)ccc2N2CCOCC2)c(OC)c1 | 1.23%
45 | Cc1cccc(CSc2nnc(C)c(=O)n2N)c1 | -4.99%
46 | O=C(CSc1nc2nccnc2c(=O)n1Cc1cccs1)Nc1ccccc1F | 98.7% (active)
47 | Cc1cccc(NC(=O)COC(=O)CCc2ccccc2)c1C | -8.62%
